In PMC7862700, “An all-to-all approach to the identification of sequence-specific readers for epigenetic DNA modifications on cytosine” one finds binding signal data, which are given here for one sequence.

Assay in all cases: DAPPL (digital affinity profiling via proximity ligation, sequencing); 10 mM Tris-HCl pH 7.5, 50 mM NaCl, 1 mM DTT, 4% glycerol, room temperature, 30 min; GST-TFs on glutathione beads, 16-mer random dsDNA library, 0.1% formaldehyde crosslink after washing; high values mean tight binding
The target of one test is T1, FLI1 (Homo sapiens, UniProt Q01543 1-452).
T1 sequence: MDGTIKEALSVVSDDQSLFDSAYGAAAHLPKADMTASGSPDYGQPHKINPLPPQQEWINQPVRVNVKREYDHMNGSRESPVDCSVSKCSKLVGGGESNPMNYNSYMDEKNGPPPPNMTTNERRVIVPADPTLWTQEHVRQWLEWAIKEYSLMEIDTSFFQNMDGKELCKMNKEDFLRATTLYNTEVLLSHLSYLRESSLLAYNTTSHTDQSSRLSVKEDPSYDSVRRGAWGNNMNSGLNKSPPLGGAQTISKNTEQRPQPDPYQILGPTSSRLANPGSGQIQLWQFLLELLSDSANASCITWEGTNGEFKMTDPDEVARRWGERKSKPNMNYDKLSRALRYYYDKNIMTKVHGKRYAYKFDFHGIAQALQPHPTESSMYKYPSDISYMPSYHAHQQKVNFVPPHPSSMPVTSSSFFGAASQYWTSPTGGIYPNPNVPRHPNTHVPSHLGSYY
The note with it: protein: recombinant; tags: N-terminal GST; dsDNA, one strand shown. The essentials: (§1)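 After expression in yeast as GST fusions, human transcription factors were bound to glutathione beads, DNA-barcoded and mixed with a tag-only sample. The pools were incubated with 200 nmole of a 16-mer random double-stranded DNA library in Tris/NaCl/DTT/glycerol buffer (30 min, room temperature), washed and crosslinked with 0.1% formaldehyde. Proximity ligation with BsaI/T4 ligase ran for 1 h at 37 °C, before PCR amplification and sequencing on an Illumina NextSeq500. Binding signal is a hexamer's read frequency for a factor divided by its frequency for the tag-only sample.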

The next test deals with T2, ELK1 (Homo sapiens, UniProt P19419 1-428).
T2 sequence: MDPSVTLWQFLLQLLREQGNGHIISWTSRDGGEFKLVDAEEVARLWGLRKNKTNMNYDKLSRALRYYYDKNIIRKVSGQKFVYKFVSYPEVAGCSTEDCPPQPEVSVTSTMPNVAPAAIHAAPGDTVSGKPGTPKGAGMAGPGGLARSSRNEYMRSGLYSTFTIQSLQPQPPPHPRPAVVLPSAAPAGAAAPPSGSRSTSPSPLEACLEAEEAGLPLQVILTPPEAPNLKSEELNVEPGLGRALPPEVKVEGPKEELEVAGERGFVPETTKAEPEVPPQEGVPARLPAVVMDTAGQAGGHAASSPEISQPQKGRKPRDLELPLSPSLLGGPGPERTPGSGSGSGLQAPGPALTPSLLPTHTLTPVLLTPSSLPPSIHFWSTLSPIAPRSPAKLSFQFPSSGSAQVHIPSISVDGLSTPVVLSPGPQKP
The following applies: protein: recombinant; tags: N-terminal GST; dsDNA, one strand shown. The essentials:
as §1

For another test, the target named is T3, GABPA (Homo sapiens, UniProt Q06546 1-454).
T3 sequence: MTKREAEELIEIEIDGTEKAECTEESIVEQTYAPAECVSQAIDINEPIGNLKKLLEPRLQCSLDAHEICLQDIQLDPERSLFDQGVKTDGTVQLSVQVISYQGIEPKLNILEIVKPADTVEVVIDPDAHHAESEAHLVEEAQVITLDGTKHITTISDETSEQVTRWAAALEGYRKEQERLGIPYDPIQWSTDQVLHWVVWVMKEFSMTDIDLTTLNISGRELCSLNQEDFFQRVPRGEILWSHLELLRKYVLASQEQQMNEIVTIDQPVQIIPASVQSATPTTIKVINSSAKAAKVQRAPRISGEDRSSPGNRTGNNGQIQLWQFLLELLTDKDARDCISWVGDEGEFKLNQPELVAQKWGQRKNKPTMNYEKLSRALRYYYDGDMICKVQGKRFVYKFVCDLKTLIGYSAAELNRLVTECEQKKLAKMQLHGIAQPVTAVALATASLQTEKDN
The note with it: protein: recombinant; tags: N-terminal GST; dsDNA, one strand shown. The essentials:
as §1

The target of a further test is T4, ERG (Homo sapiens, UniProt P11308 1-479).
T4 sequence: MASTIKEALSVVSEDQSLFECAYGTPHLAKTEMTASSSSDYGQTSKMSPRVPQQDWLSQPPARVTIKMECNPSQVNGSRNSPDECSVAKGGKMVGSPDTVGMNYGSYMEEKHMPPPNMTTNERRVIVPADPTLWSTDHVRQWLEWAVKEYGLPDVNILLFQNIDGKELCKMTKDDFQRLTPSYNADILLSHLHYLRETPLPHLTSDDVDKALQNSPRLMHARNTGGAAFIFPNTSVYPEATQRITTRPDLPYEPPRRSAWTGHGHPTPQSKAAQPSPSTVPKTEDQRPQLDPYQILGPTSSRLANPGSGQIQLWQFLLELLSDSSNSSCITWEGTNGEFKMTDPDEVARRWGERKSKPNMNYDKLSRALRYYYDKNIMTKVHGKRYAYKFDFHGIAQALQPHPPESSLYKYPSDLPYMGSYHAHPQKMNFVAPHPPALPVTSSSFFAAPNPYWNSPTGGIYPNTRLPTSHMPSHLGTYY
The following applies: protein: recombinant; tags: N-terminal GST; dsDNA, one strand shown. The essentials: as §1

A further test addresses ELF1 (Homo sapiens, UniProt P32519 1-619). The following applies: protein: recombinant; tags: N-terminal GST; dsDNA, one strand shown. The essentials:
as §1

A further test deals with T5, EHF (Homo sapiens, UniProt Q9NZC4 1-300).
T5 sequence: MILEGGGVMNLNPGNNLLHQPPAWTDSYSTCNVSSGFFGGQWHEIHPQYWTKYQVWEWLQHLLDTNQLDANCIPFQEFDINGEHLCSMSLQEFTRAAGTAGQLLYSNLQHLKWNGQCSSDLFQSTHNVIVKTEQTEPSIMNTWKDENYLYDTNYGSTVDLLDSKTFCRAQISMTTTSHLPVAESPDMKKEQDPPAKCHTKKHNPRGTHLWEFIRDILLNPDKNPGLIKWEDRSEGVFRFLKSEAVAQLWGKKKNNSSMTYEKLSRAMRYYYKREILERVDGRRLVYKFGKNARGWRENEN
The note with it: protein: recombinant; tags: N-terminal GST; dsDNA, one strand shown. An outline of the steps: as §1

Another test deals with SPI1 (Homo sapiens, UniProt P17947 1-270). The note with it: protein: recombinant; tags: N-terminal GST; dsDNA, one strand shown. The essentials: as §1
Another test has as its target SPIB (Homo sapiens, UniProt Q01892 1-262). The following applies: protein: recombinant; tags: N-terminal GST; dsDNA, one strand shown. An outline of the steps:
as §1

The next test deals with T6, ELK3 (Homo sapiens, UniProt P41970 1-407).
T6 sequence: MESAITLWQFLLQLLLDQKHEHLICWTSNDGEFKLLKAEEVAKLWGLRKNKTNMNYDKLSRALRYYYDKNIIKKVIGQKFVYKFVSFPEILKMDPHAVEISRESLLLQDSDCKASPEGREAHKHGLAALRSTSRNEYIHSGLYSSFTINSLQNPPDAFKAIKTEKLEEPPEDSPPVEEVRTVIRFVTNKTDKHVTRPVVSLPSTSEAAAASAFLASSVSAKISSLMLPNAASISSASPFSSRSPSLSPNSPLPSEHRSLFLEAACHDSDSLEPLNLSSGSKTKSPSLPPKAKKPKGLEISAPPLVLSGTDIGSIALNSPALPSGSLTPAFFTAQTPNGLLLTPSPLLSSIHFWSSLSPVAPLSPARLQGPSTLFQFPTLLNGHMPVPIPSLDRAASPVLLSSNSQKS
The following applies: protein: recombinant; tags: N-terminal GST; dsDNA, one strand shown. An outline of the steps: as §1

Another test deals with T7, FEV (Homo sapiens, UniProt Q99581 1-238).
T7 sequence: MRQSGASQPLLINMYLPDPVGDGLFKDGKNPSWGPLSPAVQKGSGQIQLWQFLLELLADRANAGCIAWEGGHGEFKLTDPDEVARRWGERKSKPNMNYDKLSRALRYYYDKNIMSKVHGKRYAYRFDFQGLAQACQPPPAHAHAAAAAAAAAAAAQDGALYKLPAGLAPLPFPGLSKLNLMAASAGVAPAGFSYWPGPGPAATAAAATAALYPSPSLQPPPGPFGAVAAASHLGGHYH
The note with it: protein: recombinant; tags: N-terminal GST; dsDNA, one strand shown. The essentials:
as §1

The target of another test is ETV5 (Homo sapiens, UniProt P41161 1-510). The note with it: protein: recombinant; tags: N-terminal GST; dsDNA, one strand shown. An outline of the steps: as §1
A further test deals with HSF1 (Homo sapiens, UniProt Q00613 1-529). The following applies: protein: recombinant; tags: N-terminal GST; chain copies: 3; dsDNA, one strand shown. An outline of the steps:
as §1

Another test deals with T8, SPIC (Homo sapiens, UniProt Q8N5J4 1-248).
T8 sequence: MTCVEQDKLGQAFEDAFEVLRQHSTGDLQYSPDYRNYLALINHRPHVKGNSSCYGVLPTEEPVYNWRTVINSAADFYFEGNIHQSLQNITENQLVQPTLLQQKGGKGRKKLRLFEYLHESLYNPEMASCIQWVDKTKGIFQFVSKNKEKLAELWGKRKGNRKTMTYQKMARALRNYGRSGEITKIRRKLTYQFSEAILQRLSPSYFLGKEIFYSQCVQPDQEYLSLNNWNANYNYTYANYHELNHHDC
The note with it: protein: recombinant; tags: N-terminal GST; dsDNA, one strand shown. An outline of the steps:
as §1

The next test has as its target ELF4 (Homo sapiens, UniProt Q99607 1-663). The following applies: protein: recombinant; tags: N-terminal GST; dsDNA, one strand shown. The essentials: as §1
The next test deals with T9, ELK4 (Homo sapiens, UniProt P28324-2 1-405).
T9 sequence: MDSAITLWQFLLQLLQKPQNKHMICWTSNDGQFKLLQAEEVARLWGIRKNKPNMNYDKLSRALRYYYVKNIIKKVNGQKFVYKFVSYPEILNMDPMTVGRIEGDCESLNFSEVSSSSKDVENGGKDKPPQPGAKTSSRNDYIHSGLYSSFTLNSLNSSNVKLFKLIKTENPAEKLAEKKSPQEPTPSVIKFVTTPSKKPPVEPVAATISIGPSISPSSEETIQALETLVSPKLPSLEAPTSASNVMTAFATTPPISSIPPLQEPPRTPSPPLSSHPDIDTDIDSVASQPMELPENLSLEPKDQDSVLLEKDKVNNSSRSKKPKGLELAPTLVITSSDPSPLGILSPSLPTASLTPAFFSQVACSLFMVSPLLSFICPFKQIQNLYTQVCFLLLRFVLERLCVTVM
The note with it: protein: recombinant; tags: N-terminal GST; dsDNA, one strand shown. The essentials:
as §1

The target in the next test is T10, ETV2 (Homo sapiens, UniProt O00321 1-342).
T10 sequence: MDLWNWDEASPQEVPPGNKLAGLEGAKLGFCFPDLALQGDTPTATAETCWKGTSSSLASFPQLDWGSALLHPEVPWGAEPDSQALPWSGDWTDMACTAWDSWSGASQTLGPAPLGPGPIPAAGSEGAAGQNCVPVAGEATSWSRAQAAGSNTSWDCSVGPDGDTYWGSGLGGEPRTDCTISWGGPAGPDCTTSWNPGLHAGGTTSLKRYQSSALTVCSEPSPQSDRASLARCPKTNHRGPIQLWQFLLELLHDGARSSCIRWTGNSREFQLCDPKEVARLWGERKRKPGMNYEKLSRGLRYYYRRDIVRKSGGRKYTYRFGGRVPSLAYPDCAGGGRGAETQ
The note with it: protein: recombinant; tags: N-terminal GST; dsDNA, one strand shown. The essentials:
as §1

Another test deals with T11, ELF3 (Homo sapiens, UniProt P78545 1-371).
T11 sequence: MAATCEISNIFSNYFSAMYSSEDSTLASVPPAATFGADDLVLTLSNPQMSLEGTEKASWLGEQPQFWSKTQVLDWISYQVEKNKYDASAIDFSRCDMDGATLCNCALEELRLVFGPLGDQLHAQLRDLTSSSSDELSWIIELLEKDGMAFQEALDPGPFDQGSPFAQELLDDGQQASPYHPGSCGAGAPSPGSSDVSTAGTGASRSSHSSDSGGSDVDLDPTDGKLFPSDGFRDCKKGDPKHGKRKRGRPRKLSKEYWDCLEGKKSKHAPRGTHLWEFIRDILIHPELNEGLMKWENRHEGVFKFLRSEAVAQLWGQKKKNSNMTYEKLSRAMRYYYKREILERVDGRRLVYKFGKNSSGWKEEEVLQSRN
The following applies: protein: recombinant; tags: N-terminal GST; dsDNA, one strand shown. An outline of the steps:
as §1

A further test deals with ETV1 (Homo sapiens, UniProt P50549 1-477). The note with it: protein: recombinant; tags: N-terminal GST; dsDNA, one strand shown. An outline of the steps: as §1
Chain of ETV1 (P50549 whole entry): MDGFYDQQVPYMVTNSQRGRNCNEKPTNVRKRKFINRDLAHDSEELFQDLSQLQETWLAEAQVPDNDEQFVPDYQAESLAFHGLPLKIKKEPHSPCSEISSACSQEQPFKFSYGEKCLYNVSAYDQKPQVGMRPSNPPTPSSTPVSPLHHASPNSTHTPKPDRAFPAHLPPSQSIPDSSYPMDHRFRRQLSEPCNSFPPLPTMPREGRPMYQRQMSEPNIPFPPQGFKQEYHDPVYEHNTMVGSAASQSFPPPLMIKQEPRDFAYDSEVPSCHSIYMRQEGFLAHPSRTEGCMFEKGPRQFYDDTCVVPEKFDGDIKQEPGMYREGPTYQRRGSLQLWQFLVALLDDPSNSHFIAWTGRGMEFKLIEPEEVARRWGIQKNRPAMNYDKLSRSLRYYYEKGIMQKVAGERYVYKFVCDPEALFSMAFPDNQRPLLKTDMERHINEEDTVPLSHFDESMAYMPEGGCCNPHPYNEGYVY

Chain of ELF1 (P32519 whole entry): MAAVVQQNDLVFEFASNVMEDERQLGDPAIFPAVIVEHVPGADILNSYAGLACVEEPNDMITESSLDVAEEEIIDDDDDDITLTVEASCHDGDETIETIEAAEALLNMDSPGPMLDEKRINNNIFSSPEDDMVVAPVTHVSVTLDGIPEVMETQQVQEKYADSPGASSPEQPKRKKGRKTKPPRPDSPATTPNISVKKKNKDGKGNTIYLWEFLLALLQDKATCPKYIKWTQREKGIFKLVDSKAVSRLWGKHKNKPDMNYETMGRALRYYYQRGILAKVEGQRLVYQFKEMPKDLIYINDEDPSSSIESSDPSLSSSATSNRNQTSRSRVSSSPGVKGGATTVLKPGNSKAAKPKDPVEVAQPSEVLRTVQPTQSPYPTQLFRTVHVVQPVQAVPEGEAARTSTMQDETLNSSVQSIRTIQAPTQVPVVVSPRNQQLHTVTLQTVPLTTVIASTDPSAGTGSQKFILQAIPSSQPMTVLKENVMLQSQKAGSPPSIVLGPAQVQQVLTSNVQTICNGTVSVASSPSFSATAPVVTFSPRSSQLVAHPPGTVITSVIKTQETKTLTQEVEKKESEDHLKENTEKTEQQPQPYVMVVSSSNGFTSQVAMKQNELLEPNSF
Chain of ELF4 (Q99607 whole entry): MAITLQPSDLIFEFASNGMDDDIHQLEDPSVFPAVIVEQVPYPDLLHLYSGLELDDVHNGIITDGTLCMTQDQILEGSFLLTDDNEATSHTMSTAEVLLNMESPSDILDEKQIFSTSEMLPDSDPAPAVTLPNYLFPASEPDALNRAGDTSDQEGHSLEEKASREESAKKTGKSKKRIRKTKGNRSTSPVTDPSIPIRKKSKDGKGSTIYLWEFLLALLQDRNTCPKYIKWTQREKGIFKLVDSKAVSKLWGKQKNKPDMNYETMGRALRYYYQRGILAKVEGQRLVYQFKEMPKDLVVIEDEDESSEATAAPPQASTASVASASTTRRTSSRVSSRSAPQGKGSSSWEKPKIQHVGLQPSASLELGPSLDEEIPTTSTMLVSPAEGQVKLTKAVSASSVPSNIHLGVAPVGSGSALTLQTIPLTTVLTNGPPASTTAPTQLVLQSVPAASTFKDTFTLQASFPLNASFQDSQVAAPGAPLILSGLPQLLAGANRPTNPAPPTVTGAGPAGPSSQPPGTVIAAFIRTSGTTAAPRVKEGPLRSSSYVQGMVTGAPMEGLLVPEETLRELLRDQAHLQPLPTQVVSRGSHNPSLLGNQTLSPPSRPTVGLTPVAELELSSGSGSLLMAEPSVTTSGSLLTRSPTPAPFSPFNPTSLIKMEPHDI
Chain of SPIB (Q01892 whole entry): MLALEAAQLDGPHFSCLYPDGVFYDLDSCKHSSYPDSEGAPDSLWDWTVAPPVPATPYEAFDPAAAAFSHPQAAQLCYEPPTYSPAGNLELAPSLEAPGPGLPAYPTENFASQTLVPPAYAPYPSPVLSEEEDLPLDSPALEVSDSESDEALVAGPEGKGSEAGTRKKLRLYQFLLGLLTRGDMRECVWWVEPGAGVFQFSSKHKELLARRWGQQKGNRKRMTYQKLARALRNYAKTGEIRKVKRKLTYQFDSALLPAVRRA
Chain of HSF1 (Q00613 whole entry): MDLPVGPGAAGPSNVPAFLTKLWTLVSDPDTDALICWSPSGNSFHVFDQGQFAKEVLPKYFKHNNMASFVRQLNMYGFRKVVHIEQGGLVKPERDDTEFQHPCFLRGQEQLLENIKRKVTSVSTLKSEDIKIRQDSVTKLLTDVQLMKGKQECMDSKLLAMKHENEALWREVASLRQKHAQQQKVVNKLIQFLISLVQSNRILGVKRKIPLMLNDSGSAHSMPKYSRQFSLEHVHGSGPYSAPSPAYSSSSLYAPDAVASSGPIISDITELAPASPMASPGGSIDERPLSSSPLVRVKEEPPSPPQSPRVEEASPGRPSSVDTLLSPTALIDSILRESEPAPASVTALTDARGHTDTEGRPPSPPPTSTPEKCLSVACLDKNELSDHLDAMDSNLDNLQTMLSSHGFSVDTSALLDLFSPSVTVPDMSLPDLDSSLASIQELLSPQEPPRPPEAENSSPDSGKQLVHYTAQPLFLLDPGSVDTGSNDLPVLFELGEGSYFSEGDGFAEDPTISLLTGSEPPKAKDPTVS
Chain of ETV5 (P41161 whole entry): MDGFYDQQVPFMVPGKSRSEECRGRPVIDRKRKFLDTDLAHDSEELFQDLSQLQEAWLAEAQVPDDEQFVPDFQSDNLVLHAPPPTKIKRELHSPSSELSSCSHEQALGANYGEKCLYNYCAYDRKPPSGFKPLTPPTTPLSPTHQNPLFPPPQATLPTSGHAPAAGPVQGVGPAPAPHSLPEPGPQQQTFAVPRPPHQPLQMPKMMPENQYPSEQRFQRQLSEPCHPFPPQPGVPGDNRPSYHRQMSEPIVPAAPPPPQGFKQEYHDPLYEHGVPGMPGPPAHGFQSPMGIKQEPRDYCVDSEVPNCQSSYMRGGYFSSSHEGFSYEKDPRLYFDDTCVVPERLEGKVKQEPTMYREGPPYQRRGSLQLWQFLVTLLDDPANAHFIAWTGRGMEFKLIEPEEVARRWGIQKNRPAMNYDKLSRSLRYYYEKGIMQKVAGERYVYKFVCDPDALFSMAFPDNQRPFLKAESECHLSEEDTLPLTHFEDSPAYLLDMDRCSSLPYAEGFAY

AGATGC: the binding signal in the test with FLI1 is 1.13 fold enrichment (6-mer frequency, TF over GST control); with ELK1 it was 1.14 fold enrichment (6-mer frequency, TF over GST control); in the test with GABPA, 1.05 fold enrichment (6-mer frequency, TF over GST control); in the test with ERG it was 1.11 fold enrichment (6-mer frequency, TF over GST control); in the test with ELF1 it was 1.04 fold enrichment (6-mer frequency, TF over GST control); with EHF it was 1.08 fold enrichment (6-mer frequency, TF over GST control). The binding signal with SPI1 is 1.08 fold enrichment (6-mer frequency, TF over GST control); with SPIB, 1.09 fold enrichment (6-mer frequency, TF over GST control); in the test with ELK3, 1.01 fold enrichment (6-mer frequency, TF over GST control); in the test with FEV, 1.05 fold enrichment (6-mer frequency, TF over GST control); in the test with ETV5, 1.09 fold enrichment (6-mer frequency, TF over GST control); in the test with HSF1, 1.1 fold enrichment (6-mer frequency, TF over GST control). The binding signal with SPIC is 1.11 fold enrichment (6-mer frequency, TF over GST control); in the test with ELF4, 1.1 fold enrichment (6-mer frequency, TF over GST control); with ELK4 it was 1.29 fold enrichment (6-mer frequency, TF over GST control); with ETV2 it was 1.01 fold enrichment (6-mer frequency, TF over GST control); with ELF3 it was 1.09 fold enrichment (6-mer frequency, TF over GST control); with ETV1, 1.05 fold enrichment (6-mer frequency, TF over GST control).
